# Bioassay records from PubChem.
# Most compounds without a hit are left out; they make up all but 19% or so of the library.
# HT1080-NT tox – kills 2HG-producing HT-1080-NT fibrosarcoma cells. Potency, µM (series often up to 46.1 µM), inactives show at the top dose activity, negative = less viability, usual class: cytotoxic. AID 686970. HT-1080-NT fibrosarcoma viability, CellTiter-Glo ATP luminescence, 48 h. actives 1.6% (n = 360,000);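 also: NT is the 2HG producing partner of a matched IDH1 knockdown line; potency is read from the fitted curve at half-maximal effect; 0% = DMSO-treated cells and -100% = media-only wells without cells; nearly all actives have a fitted effect of over 55% in size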
#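 Read-out is CellTiter-Glo luminescence after 10 minutes at room temperature, following 48 hours' compound treatment of HT-1080-NT cells (750 cells/well, RPMI, 5% FBS, 37 degrees C).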
# DT40 TDP1 no CPT – qHTS for Inhibitors of human tyrosyl-DNA phosphodiesterase 1 (TDP1): qHTS in cells in absence of CPT; DT40 Tdp1-/- hTDP1 cells, no CPT, ATP luminescence, 48 h; Potency, µM (series often up to 46.2 µM), for inactives: at the highest dose activity change, negative = growth inhibition, usual class: inhibitors; actives 15% (n = 420,000); AID 686978, 2013; also: potency is read from the fitted curve at half-maximal effect; nearly all actives have a fitted effect of over 55% in size
#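 Growth of hTDP1-complemented DT40 Tdp1-knockout cells is measured by ATP luminescence after at least 48 hr compound exposure at 37 °C, with DMSO substituting for the 20 nM CPT used in the parallel screen.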
# uPA generation – inhibitors of cell surface uPA generation; cell surface uPA generation assay, qHTS; Potency, µM (highest dose often 38.3 µM), for inactives: at the top dose activity change, negative = inhibition, actives largely listed as inhibitors; actives 0.31% (n = 330,000); active = well fitted inhibition curve with a large enough effect; inconclusive = small, poorly fitted or top-dose-only effect; inactive = no such curve, though single readings can be large or run the other way; tested in mouse RAW 264.7 cells; also: potency is read from the fitted curve at half-maximal effect; nearly all actives have a fitted effect of over 55% in size
# HT1080 IDH1KD tx – HT-1080 IDH1 knockdown cell toxicity (counter line); HT-1080 IDH1 knockdown viability, ATP luminescence, 48 h; Potency, µM (series often up to 46.1 µM), without a hit: at the highest dose activity, negative = toxicity, hits mostly cytotoxic; actives 2% (n = 360,000); AID 686971;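 also: potency is read from the fitted curve at half-maximal effect; 0% = DMSO wells and -100% = cell-free medium wells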
#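 % activity derives from luminescence (CellTiter-Glo), normalised to DMSO and no-cell wells. HT-1080-IDH1KD cells, 750/well, had 48 h compound exposure at 37 °C.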
# TDP1 cell CPT – growth inhibition of DT40 Tdp1-/-;hTDP1 cells with camptothecin (screen for TDP1 inhibitors). chicken DT40 Tdp1-/-;hTDP1 cells + 20 nM CPT, ATP luminescence, 48 h. Potency, µM (doses to about 46.2 µM), for the others: top-dose activity change, negative = growth inhibition, actives largely listed as inhibitors. actives 12% (n = 420,000); also: potency is read from the fitted curve at half-maximal effect; nearly all actives have a fitted effect of over 55% in size
#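 Chicken DT40 Tdp1-/- cells complemented with human TDP1, 400 cells/well, exposed to compounds plus 20 nM camptothecin for at least 48 h at 37 C; viability read as ATP content by CellTiter-Glo luminescence.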
# IL1B secr inh – inhibitors of inflammasome signaling (IL-1 beta secretion) | THP-1 LPS/ATP IL-1B secretion, AlphaLISA, 16 h; hits give low values | actives 4.7% (n = 360,000) | activity change, % at 57.5 µM; in the data active = activity change below about -50%; inconclusive = mostly about -30% to -49%
#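 THP-1 cells pretreated 1 hr with compounds (up to 57.5 uM final), then stimulated with LPS (250 ng/mL final) plus ATP (1.25 mM final); secreted IL-1B measured by AlphaLISA after 16 hr, decreased signal indicating inhibition.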
# The depositor's hits bear a star; ? = inconclusive; . = no result shown; ! = repeats disagree. Unless noted, calls follow the shape of the dose curve; as a rule, active = well fitted curve in the direction sought with a large enough effect; inconclusive = small, poorly fitted or top-dose-only effect, or another doubt; inactive = no such curve, though single readings can be large; an effect the other way counts as inactive or inconclusive. Unless noted, % is scaled to controls: 0 for no effect and ±100 for the full control effect.
SMILES,HT1080-NT tox,DT40 TDP1 no CPT,uPA generation,HT1080 IDH1KD tx,TDP1 cell CPT,IL1B secr inh
CS(=O)(=O)c1ccc(NC(=O)COc2ccccc2C(=O)Nc2ccccc2)cc1,.,?,.,.,20µM*,.
Fc1ccc(NC(=S)Nc2ccccc2OC(F)F)cc1Cl,?,?,0%,?,?,?
Cc1c(NC(=O)c2cc(-c3ccc(F)cc3)on2)c(=O)n(-c2ccccc2)n1C,5%,?,.,13%,4%,12
COCCn1c(SCC(=O)NC(=O)NCc2ccccc2)nc2ccccc21,-4%,?,2%,-9%,?,-21
O=C(NCc1ccccc1Cl)c1csc([C@@H]2C[C@H](O)[C@@H](CO)O2)n1,9%,-12%,.,?,-3%,42
CNS(=O)(=O)c1cn(CC(=O)N2CCN(c3cccc(Cl)c3)CC2)cc1S(=O)(=O)NC,.,26µM*,.,.,?,.
CN(C)c1ccc(P(=O)(COc2ccc([N+](=O)[O-])cc2)c2ccc(N(C)C)cc2)cc1,?,21µM*,-4%,?,?,-11
CC(C)c1c(C(=O)N/N=C/c2ccc(OCc3ccc(F)cc3)cc2)nnn1-c1nonc1N,-1%,?,-12%,-11%,?,23
O=C(NC1CCCCC1)c1ccc(CSc2nc3ccncc3n2Cc2cccc(F)c2)cc1,.,18µM*,.,.,?,.
CN(C(=O)c1cccc(NC(=O)Cc2ccc(NC(=O)C3CCN(C(=O)C4CCCCC4)CC3)cc2)c1)C1CC1,4%,?,0%,9%,-6%,1
CCOc1ccc(-c2ccc(C3=CC(=O)C[C@H](c4ccc(F)cc4)C3)cc2)cc1,20%,-1%,.,12%,-2%,-2
O=C(CN1C=NS(=O)(=O)c2ccccc21)Nc1ccc(F)cc1,.,-15%,.,.,-2%,.
Cc1ccc(S(=O)(=O)N2C3CC(c4ccccc4)N(S(=O)(=O)c4ccccc4Cl)CC3C(=O)C[C@H]2c2ccccc2)cc1 (some centres not stated),13%,-16%,.,15%,-14%,44
Cc1cc(C(=O)COC(=O)CC2Sc3ccccc3NC2=O)c(C)n1-c1cccc(C(F)(F)F)c1 (configuration not stated),0%,?,-6%,?,?,27
CCOc1ccccc1NC(=O)Cn1c(=O)oc2cc(Cl)ccc21,-2%,4.6µM*,3%,1%,-18%,-10
CN(Cc1ccco1)c1cc(-c2ccoc2)ncn1,.,-2%,.,.,-19%,.
CCCCOC(=O)Nc1ccc(S(=O)(=O)Nc2ccc([N+](=O)[O-])cc2)cc1,11%,-2%,8%,-2%,-7%,10
CCCCC(=O)NCCNc1nc2c(c(=O)n(C)c(=O)n2C)n1Cc1ccccc1,2%,?,5%,-2%,?,15
NC(c1csc(Nc2ccc(C(=O)NCCCO)cn2)n1)C1CCCCC1 (configuration not stated),-5%,?,.,?,-44%,-15
CCOC(=O)c1cnc2c(C)cc(C)cc2c1NCCN1CCOCC1,.,16µM*,.,.,18µM*,.
O=C(NCc1ccco1)c1ccc(COCC(F)(F)F)cc1,10%,-14%,.,-6%,-8%,-10
CCCCn1c(N)c(N(CC(C)C)C(=O)C2CCN(S(=O)(=O)c3ccc(C)c(C)c3)CC2)c(=O)[nH]c1=O,14%,-7%,-7%,1%,?,?
Cc1ccc(S(=O)(=O)c2cc3c(=O)n4cccc(C)c4nc3n(Cc3ccncc3)c2=N)cc1,4%,7%,?,-14%,?,10
CCOC(=O)C(NCCOC)(NC(C)=O)C(F)(F)F (configuration not stated),3%,10%,0%,12%,37%,20
Cc1cc(O)c(C(=O)/C=C/c2ccc(Cl)cc2)c(=O)o1,0%,?,2%,7%,?,?
SMILES,HT1080-NT tox,DT40 TDP1 no CPT,uPA generation,HT1080 IDH1KD tx,TDP1 cell CPT,IL1B secr inh
CCN(c1ccccc1)c1ccc2cc(S(=O)(=O)N3CCCC3)ccc2n1,.,21µM*,.,.,26µM*,.
Cc1ccc(NC(=O)c2cnc(N3CCCCC3)c3ccccc23)cc1Cl,.,?,.,.,21µM*,.
Cc1cc(C)c2nc(NCCCNC(=S)NCCCN(C)C)c(C#N)cc2c1,?,5.8µM*,?,?,5.8µM*,-21
CCOC(=O)c1c(C)oc2nc(C)nc(NC(C)c3ccccc3)c12 (configuration not stated),.,16µM*,.,.,21µM*,.
CCCNc1nc2c(c(=O)[nH]c(=O)n2C)n1CCc1ccccc1,-5%,-17%,2%,0%,1%,26
COC(=O)c1c(C)n(-c2ccc(C)cc2)c2ccc(O)cc12,13µM*,18µM*,.,20µM*,35µM*,20
Cc1nc(N2CCCC2)c2nnn(Cc3ccccc3Cl)c2n1,2%,26µM*,.,0%,13µM*,4
CC1CCN(c2nn3c(=O)c(C(=O)NC(C)C)cnc3s2)CC1,.,?,.,.,-19%,.
Cc1ccc2[nH]c3c(N4CCN(Cc5ccccc5)CC4)ncnc3c2c1,?,9.2µM*,-14%,21µM*,13µM*,?
CCCCOc1ccc(C2C(=O)N(C3CCCCC3)CC(=O)N2C2CCCCC2)cc1 (configuration not stated),.,-15%,.,.,-8%,.
Cc1ccc(S(=O)(=O)Nc2ccc3cc([N+](=O)[O-])ccc3c2[N+](=O)[O-])cc1,2.6µM*,23µM*,-2%,?,?,-6
Nc1nc(Nc2ccccc2)nc2c1ncn2[C@@H]1O[C@@H](CO)[C@H](O)[C@H]1O,.,6%,.,.,11%,.
CCOc1ccc(C(=O)CN2CCN(S(=O)(=O)c3ccc(OC)cc3)CC2)cc1,-8%,?,-10%,-11%,18µM*,14
Cc1cc(C)cc(NC(=O)c2sc3nc(-c4ccccc4)cn3c2C)c1,.,12µM*,.,.,15µM*,.
CN1CCN(c2nc(-c3ccc(Cl)cc3Cl)nc3ccccc23)CC1,?,?,-14%,?,?,?
